Experimental findings from PubChem BioAssay (NCI) are described below.

Compounds without any hit were thinned out: in the full panel of roughly 83,000, 20% have a hit.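 The endpoint reported here, percent growth, reads 100 for growth as untreated, 0 for no net growth and -100 for all cells dead.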 A number with no mark means an inactive call. The source made the active and inactive calls. How the source made its calls: active means growth percent below 10; inactive means the rest.

Some test systems named below: SR leukemia; RPMI-8226 leukemia; OVCAR-8 ovarian; OVCAR-5 ovarian; OVCAR-4 ovarian; SK-OV-3 ovarian; IGROV1 ovarian; OVCAR-3 ovarian; HS 578T breast; NCI/ADR-RES ovarian; T-47D breast; BT-549 breast; MDA-MB-435 melanoma; SW-620 colon; MCF7 breast; HCT-116 colon; HCC-2998 colon; KM12 colon.
Holding throughout (test): NCI-60 one-dose screen, 48 h (100 = growth as untreated, 0 = no growth, -100 = all killed)
Conditions in all cases: 10 µM unless noted

As for `CCCn1cnc2c(c1=N)C(c1ccc(OC)cc1)c1sc3c(CC)cccc3c1O2` (centres undefined), the growth was 8.89% (active) with SR leukemia; -8.82% (active) in the experiment on RPMI-8226 leukemia; 26.9% with OVCAR-8 ovarian; 41.1% in the experiment with OVCAR-5 ovarian; 71.8% with OVCAR-4 ovarian; 42.3% in the experiment with SK-OV-3 ovarian. The growth is 31.9% in the experiment on IGROV1 ovarian; 6% (active) in the experiment with OVCAR-3 ovarian; 18.3% with HS 578T breast; 7.77% (active) in the experiment on NCI/ADR-RES ovarian; 27.9% in the experiment with T-47D breast; 33.3% in the experiment with BT-549 breast. The growth with MDA-MB-435 melanoma is -44.5% (active); in the experiment with SW-620 colon it was 28.4%; in the experiment with MCF7 breast, 18.4%; in the experiment with HCT-116 colon, 9.7% (active); in the experiment on HCC-2998 colon, 19.2%; in the experiment with KM12 colon, 16.8%.

`CCN(CC)c1ccc2c(c1)Oc1nc(N)c(C#N)c(N)c1C2Sc1ccc(C)cc1` (centres undefined): the growth in the experiment on SR leukemia was -22% (active); in the experiment with RPMI-8226 leukemia, -22.9% (active); in the experiment on OVCAR-8 ovarian, -57.9% (active); in the experiment with OVCAR-5 ovarian it was -88.6% (active); with OVCAR-4 ovarian, -96.7% (active); in the experiment on SK-OV-3 ovarian, -89.3% (active). Further, the growth in the experiment on IGROV1 ovarian was -87.4% (active); in the experiment with OVCAR-3 ovarian, -54% (active); with HS 578T breast it was -18.8% (active); in the experiment on NCI/ADR-RES ovarian, -17.9% (active); with T-47D breast, -41.8% (active); in the experiment with BT-549 breast it was 58.8%. The growth in the experiment with MDA-MB-435 melanoma was -95.5% (active); with SW-620 colon, -62.5% (active); in the experiment on MCF7 breast it was -70.7% (active); with HCT-116 colon, -80.2% (active); in the experiment with HCC-2998 colon, -90.2% (active); with KM12 colon it was -48.8% (active).

`C=C1CC[C@@H]2[C@]3(C)COC(c4ccccc4)O[C@@H]3CC[C@@]2(C)[C@@H]1C/C=C1/C(=O)OC[C@H]1O` (some centres undefined): the growth in the experiment on SR leukemia was 36.9%; with RPMI-8226 leukemia, 28.2%; in the experiment on OVCAR-8 ovarian it was 56.6%; with OVCAR-5 ovarian, 105%; in the experiment on OVCAR-4 ovarian, 83.4%; in the experiment on SK-OV-3 ovarian it was 119%. The growth was 89.3% with IGROV1 ovarian; 63.8% with OVCAR-3 ovarian; 101% in the experiment on HS 578T breast; 57% with NCI/ADR-RES ovarian; 70.6% in the experiment on T-47D breast; 63.8% with BT-549 breast. In addition, the growth was 81.4% with MDA-MB-435 melanoma; 49.7% in the experiment on SW-620 colon; 46.1% in the experiment with MCF7 breast; 38.4% in the experiment on HCT-116 colon; 108% in the experiment on HCC-2998 colon; 86.1% in the experiment on KM12 colon.

For `C#CCC#CCN1CCC[C@H]1C(=O)NCC(=O)OC`, the growth with SR leukemia was 118%; in the experiment with RPMI-8226 leukemia, 113%; in the experiment with OVCAR-8 ovarian it was 99.1%; in the experiment on OVCAR-5 ovarian, 107%; in the experiment on OVCAR-4 ovarian, 97.3%; in the experiment on SK-OV-3 ovarian, 101%. The growth in the experiment with IGROV1 ovarian was 104%; with OVCAR-3 ovarian, 114%; in the experiment on HS 578T breast, 117%; in the experiment on NCI/ADR-RES ovarian it was 96%; in the experiment on T-47D breast, 94.8%; in the experiment on BT-549 breast, -91.5% (active). Besides, the growth in the experiment with MDA-MB-435 melanoma was 105%; in the experiment on SW-620 colon it was 113%; in the experiment with MCF7 breast, 99.4%; in the experiment on HCT-116 colon, 104%; in the experiment with HCC-2998 colon, 106%; with KM12 colon, 103%.

`O=C(CN1CCN(c2cc(=O)n(-c3ccccc3)c3ccccc23)CC1)Nc1nc(-c2ccc(Cl)cc2)cs1`: the growth with SR leukemia is 56.8%; in the experiment on RPMI-8226 leukemia, 36.7%; in the experiment with OVCAR-8 ovarian, 59.4%; in the experiment with OVCAR-5 ovarian, 93.1%; with OVCAR-4 ovarian, 19.7%; with SK-OV-3 ovarian it was 71.4%. The growth with IGROV1 ovarian is 65.5%; with OVCAR-3 ovarian, 67.1%; in the experiment on HS 578T breast, 92.8%; in the experiment with NCI/ADR-RES ovarian, 54.9%; in the experiment with T-47D breast, 24.3%; in the experiment on BT-549 breast, 46.5%. In addition, the growth was 49.8% in the experiment with MDA-MB-435 melanoma; 74.3% in the experiment with SW-620 colon; 20.1% in the experiment with MCF7 breast; 35.8% in the experiment with HCT-116 colon; 92.4% in the experiment with HCC-2998 colon; 64.7% in the experiment on KM12 colon.

Take `COc1ccc(/C=C(/C)c2ccc3ccc(OC)cc3[o+]2)c(O)c1`: the growth is 14.9% in the experiment on SR leukemia; 58.4% in the experiment with RPMI-8226 leukemia; 80.5% with OVCAR-8 ovarian; 98.5% in the experiment on OVCAR-5 ovarian; 84.5% in the experiment on OVCAR-4 ovarian; 98.6% with SK-OV-3 ovarian. Moreover, the growth in the experiment with IGROV1 ovarian is 58%; in the experiment with OVCAR-3 ovarian it was 35.1%; in the experiment on HS 578T breast it was 98.7%; with NCI/ADR-RES ovarian, 45.3%; in the experiment on T-47D breast, 69.7%; in the experiment on BT-549 breast it was 87.9%. Besides, the growth with MDA-MB-435 melanoma is 38%; in the experiment with SW-620 colon, 30.1%; in the experiment on MCF7 breast, 30.7%; in the experiment with HCT-116 colon it was 50.7%; in the experiment with HCC-2998 colon, 114%; in the experiment on KM12 colon, 71.6%.

Take `O=c1[nH]c2ccccc2cc1CSc1ccccc1Nc1nccc(-c2ccc(Cl)cc2)n1`: the growth in the experiment with SR leukemia is 99.2%; with RPMI-8226 leukemia, 94.5%; in the experiment with OVCAR-8 ovarian, 96.9%; in the experiment on OVCAR-5 ovarian it was 110%; in the experiment with OVCAR-4 ovarian it was 86.2%; with SK-OV-3 ovarian, 112%. The growth in the experiment on IGROV1 ovarian is 89.6%; in the experiment on OVCAR-3 ovarian, 101%; with HS 578T breast, 88.6%; with NCI/ADR-RES ovarian it was 95.1%; in the experiment on T-47D breast, 93.3%; in the experiment with BT-549 breast, 119%. Moreover, the growth was 99.9% with MDA-MB-435 melanoma; 101% in the experiment on SW-620 colon; 81.1% in the experiment on MCF7 breast; 100% in the experiment with HCT-116 colon; 114% in the experiment with HCC-2998 colon; 100% in the experiment on KM12 colon.

`COc1ccc(NC(=O)Nc2ccc3c(ccn3C(=O)c3cccc(F)c3)c2)cc1`: the growth with SR leukemia was 42.7%; in the experiment with RPMI-8226 leukemia, 78.9%; in the experiment on OVCAR-8 ovarian, 89.1%; with OVCAR-5 ovarian it was 62.3%; in the experiment on OVCAR-4 ovarian it was 48.1%; with SK-OV-3 ovarian, 106%. In addition, the growth is 69.1% in the experiment with IGROV1 ovarian; 13.5% in the experiment with OVCAR-3 ovarian; 31.6% with HS 578T breast; 65.5% with NCI/ADR-RES ovarian; 75.9% with T-47D breast; 76.2% in the experiment with BT-549 breast. Besides, the growth is 74.9% with MDA-MB-435 melanoma; 60.2% in the experiment with SW-620 colon; 60.4% in the experiment with MCF7 breast; 45.8% in the experiment with HCT-116 colon; 86.8% in the experiment on HCC-2998 colon; 53% in the experiment with KM12 colon.
